Results reported in the supplement of paper PMC6135742.
Structures can show the parent of a compound that is named as a salt. Over roughly 2,600 compounds, “total cell number (DAPI+ nuclei) relative to DMSO vehicle control” has its median near -1.4; the lowest 2% begin near -23. The entries come from a sample that favours the lowest values as a whole.

The compounds below were run on jimpy (Plp1 jimpy) mouse iPSC-derived oligodendrocyte progenitor cells (assay: total cell number (DAPI+ nuclei) relative to DMSO vehicle control (SDs above negative control mean); higher = more surviving cells). Conditions: 10 µM; 3 days.
Protocol: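 Primary phenotypic screen of >3,000 bioactive compounds (Selleck L1700 and Sigma LO1280 libraries) at a single dose of 10 µM. Compounds were added to jimpy (Plp1 mutant) mouse iPSC-derived OPCs at the start of thyroid hormone-induced oligodendrocyte differentiation, one well per compound in 384-well plates. After 3 days cells were stained for MBP, Sox10 and DAPI and imaged with an Operetta system. MBP+ oligodendrocyte number and total cell number were expressed as the number of SDs above the mean of the DMSO negative control on the same plate (n=16 control wells per plate). Hits were defined as >=4 SD for oligodendrocytes and >=2 SD for total cells.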

| SMILES | total cell number |
| --- | --- |
| COC(=O)C1=C(C)NC(C)=C(C(=O)OCCN2CCN(C(c3ccccc3)c3ccccc3)CC2)C1c1cccc([N+](=O)[O-])c1 (stereo not drawn) [Manidipine 2HCl] | -11.4 |
| COC(=O)C1=C(C)NC(C)=C(C(=O)OCCN2CCN(C(c3ccccc3)c3ccccc3)CC2)C1c1cccc([N+](=O)[O-])c1 (stereo not drawn) [Manidipine] | -13 |
| C=CCN1CCc2cc(O)c(O)cc2C(c2ccccc2)C1 (racemic) | -1.7 |
| C[C@@]1(C(=O)Nc2ccc(F)nc2)CCCN1c1nc(Nc2cc(C3CC3)n[nH]2)c2cccn2n1 | -24.7 |
| O=C(COc1cccc2c(=O)[nH]ccc12)c1ccccc1 | -0.123 |
| CCc1ccc2c(-c3cccc(Cl)c3)nc(=O)n(CC)c2n1 | 0.722 |
| CC(C)NC[C@@H](C(=O)N1CCN(c2ncnc3c2[C@H](C)C[C@H]3O)CC1)c1ccc(Cl)cc1 | -8.76 |
| COc1ccc(C2=N[C@@H](c3ccc(Cl)cc3)[C@@H](c3ccc(Cl)cc3)N2C(=O)N2CCNC(=O)C2)c(OC(C)C)c1 [Nutlin-3] | -23.5 |
| C=C1C(=O)O[C@@H]2/C=C(\C)CC/C=C(\C)CC[C@@H]12 [Costunolide] | -21 |
| CN1CCN(c2ccc3nc(-c4c(N)c5c(F)cccc5[nH]c4=O)[nH]c3c2)CC1 [Dovitinib (TKI-258, CHIR-258)] | -25.7 |
| CN1CCN(c2ccc3nc(-c4c(N)c5c(F)cccc5[nH]c4=O)[nH]c3c2)CC1 [Dovitinib (TKI-258) Dilactic Acid] | -12.1 |
| COc1cc(CCc2cc(NC(=O)c3ccc(N4CC(C)NC(C)C4)cc3)n[nH]2)cc(OC)c1 (stereo not drawn) | -10.9 |
| NC/C=C/C(=O)O [(E)-4-amino-2-butenoic acid] | -1.89 |
| CC(C)NCC(O)COc1cccc2ccccc12 (racemic) [(±)-Propranolol hydrochloride] | -1.57 |
| c1ccc(-c2[nH]ncc2-c2ccnc3ccccc23)nc1 | -2.66 |
| OC[C@H]1O[C@H]([S-])[C@H](O)[C@@H](O)[C@@H]1O.[Au+] [Aurothioglucose] | -2.94 |
| O=C(c1ccc(/C=C/c2n[nH]c3ccccc23)cc1)N1CCNCC1 | -13.2 |
| COCC[n+]1c2c(n(Cc3cnccn3)c1C)C(=O)c1ccccc1C2=O [YM155 (Sepantronium Bromide)] | -27.7 |
| Cc1ccc2c(c1)C(=O)C1(O)CCN(c3ccccc3)C1=N2 (single isomer, unassigned; (-)) [(-)-Blebbistatin] | -14.8 |
| CNC(=O)CN1CCC(Oc2cc3c(Nc4cccc(Cl)c4F)ncnc3cc2OC)CC1 [AZD8931 (Sapitinib)] | -10.1 |
| CN1CCN(CCOc2cc(OC3CCOCC3)c3c(Nc4c(Cl)ccc5c4OCO5)ncnc3c2)CC1 [Saracatinib (AZD0530)] | -22.8 |
| Cc1ccc(Sc2cncc3sc(C(N)=O)cc23)cc1 | 0.0291 |
| O=C(Nc1ccccc1)N1CCN(c2nc(-c3ccccc3)ns2)CC1 | 0.543 |
| CC(C)C[C@H](C(=O)O)c1cc(-c2ccc(C(F)(F)F)cc2)cc(-c2ccc(C(F)(F)F)cc2)c1 | 10.7 |

| SMILES | total cell number |
| --- | --- |
| COc1ccccc1CN[C@H]1CCCN[C@H]1c1ccccc1 | -1.93 |
| CCCCCCCCCCCCCCCCn1cc[n+](Cc2ccccc2)c1C | -16.7 |
| CCCCCN(CCCOC)C(=O)C(CCC(=O)O)NC(=O)c1ccc(Cl)c(Cl)c1 (stereo not drawn) [Loxiglumide] | -0.322 |
| CC[C@@H]1C(=O)N(C)c2cnc(Nc3ccc(C(=O)NC4CCN(C)CC4)cc3OC)nc2N1C1CCCC1 | -26.1 |
| COc1cc(OC2CCN(C)CC2)ccc1Nc1ncc2c(n1)n(C1CCCC1)c(=O)n2C | -7.07 |
| CC[C@@H]1C(=O)N(C)c2cnc(Nc3ccc(C(=O)N[C@H]4CC[C@H](N5CCN(CC6CC6)CC5)CC4)cc3OC)nc2N1C(C)C [Volasertib (BI 6727)] | -14.6 |
| CN1C2=CC(=O)/C(=N\NC(N)=O)C=C2CC1S(=O)(=O)O (stereo not drawn) [Carbazochrome sodium sulfonate (AC-17)] | -0.411 |
| CC1=C(C(=O)OC(C)C)C(c2cccc([N+](=O)[O-])c2)C(C(=O)OC2CN(C(c3ccccc3)c3ccccc3)C2)=C(N)N1 (stereo not drawn) [Azelnidipine] | -12.3 |
| CNCc1cc(-c2ccccc2F)n(S(=O)(=O)c2cccnc2)c1 | -1.01 |
| CNC(=O)c1cc(Oc2ccc(NC(=O)Nc3ccc(Cl)c(C(F)(F)F)c3)c(F)c2)ccn1 [Regorafenib (BAY 73-4506)] | 0.684 |
| CCC(=O)Nc1cccc(Oc2nc(Nc3ccc(N4CCN(C)CC4)cc3OC)ncc2Cl)c1 | -15.2 |
| Cn1c(=O)c(-c2c(Cl)cccc2Cl)cc2cnc(Nc3ccc(N4CCOCC4)cc3)nc21 | -9.85 |
| CNC(=O)c1ccccc1Nc1nc(Nc2ccc(N3CCOCC3)cc2OC)ncc1Cl | -12.2 |
| COc1cc(N2CCC(N3CCN(C)CC3)CC2)ccc1Nc1ncc(Cl)c(Nc2ccccc2S(=O)(=O)C(C)C)n1 | -27.1 |
| C=CC(=O)Nc1cccc(Oc2nc(Nc3ccc(N4CCN(C)CC4)cc3OC)ncc2Cl)c1 | -24.9 |
| C=CC(=O)Nc1cccc(Nc2nc(Nc3ccc(N4CCN(C(C)=O)CC4)cc3OC)ncc2C(F)(F)F)c1 | -15.5 |
| Cc1cnc(Nc2ccc(N3CCN(C)CC3)cc2)nc1Nc1cccc(S(=O)(=O)NC(C)(C)C)c1 | -12.1 |
| Cc1cc(Nc2ncc(Cl)c(Nc3ccccc3S(=O)(=O)C(C)C)n2)c(OC(C)C)cc1C1CCNCC1 | -16.3 |
| C=CC(=O)Nc1cccc(Oc2nc(Nc3ccc(N4CCN(C)CC4)cc3)ncc2Cl)c1 | -26.9 |
| C=CC(=O)Nc1cccc(Nc2nc(Nc3ccc(Oc4ccnc(C(=O)NC)c4)cc3)ncc2F)c1 | -15 |
| C=CCn1c(=O)c2cnc(Nc3ccc(N4CCN(C)CC4)cc3)nc2n1-c1cccc(C(C)(C)O)n1 | -14.6 |
| C=CC(=O)Nc1cccc(Sc2nc(Nc3ccc(N4CCN(C)CC4)cc3)ncc2Cl)c1 | -26.9 |
| CC(C)(CO)Cc1cc(C(C)(C)C)c(O)c(C(C)(C)C)c1 | 1.01 |
| COC(=O)C1=C(C)NC(C)=C(C(=O)OC(C)(C)CN(C)CCC(c2ccccc2)c2ccccc2)C1c1cccc([N+](=O)[O-])c1 (stereo not drawn) [Lercanidipine hydrochloride hemihydrate] | -8.91 |
